PfG6PD inh – PfG6PD (Plasmodium falciparum) enzyme inhibition. PfGluPho enzyme, NADPH resazurin-diaphorase fluorescence. inhibition, % at 20 µM. 350,000 tested, 0.78% active;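 active = inhibition reaching at least a set limit at 20 µM in the primary screen, cut at about 59% in these data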
PRMT1 inh – blocks human protein arginine methyltransferase 1. 370,000 tested, 1.3% active. inhibition, % at 2.79 µM. recombinant PRMT1, activity-based probe fluorescence polarization. Q99873;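 active = inhibition above about 21% made by adding two undisclosed values, limit read from the data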
MBD2 inh – blocks human MBD2 binding to methylated DNA; TR-FRET, MBD2 binding to methylated oligonucleotide; inhibition, % at 4.4 µM; 370,000 tested, 0.31% active; in the data active = inhibition above about 13%
Target sequence (Q9UBB5 whole entry, looked up): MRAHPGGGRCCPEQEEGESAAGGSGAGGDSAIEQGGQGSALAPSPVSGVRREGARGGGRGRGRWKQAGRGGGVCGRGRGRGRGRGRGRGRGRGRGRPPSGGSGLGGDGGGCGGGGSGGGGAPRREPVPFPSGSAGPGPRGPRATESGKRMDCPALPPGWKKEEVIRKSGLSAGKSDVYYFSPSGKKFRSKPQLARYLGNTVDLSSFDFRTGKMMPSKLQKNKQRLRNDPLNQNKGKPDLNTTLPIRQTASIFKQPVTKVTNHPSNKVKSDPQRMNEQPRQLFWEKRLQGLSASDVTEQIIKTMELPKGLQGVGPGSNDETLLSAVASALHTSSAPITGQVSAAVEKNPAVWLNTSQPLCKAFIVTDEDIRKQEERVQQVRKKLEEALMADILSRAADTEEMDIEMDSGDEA
UHRF1 MBD2 ctr – blocks human UHRF1 binding to methylated DNA. UHRF1 binding to methylated oligo, TR-FRET. AID 687016. inhibition, % at 4.4 µM. Q96T88. 370,000 tested, 0.75% active;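 note: UHRF1 SRA domain binding a hemimethylated CpG hairpin DNA probe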
PfM18AAP inh-1 – PfM18AAP enzyme inhibition. recombinant PfM18AAP, H-Glu-NHMec fluorogenic cleavage. inhibition, % at 7.35 µM. 290,000 tested, 1.2% active;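 active = inhibition above the campaign mean inhibition over all tested compounds plus 3 SD, cut at about 28% in these data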
PfM18AAP inh-2 – confirmation of Plasmodium falciparum M18 aspartyl aminopeptidase inhibitors; inhibition, % at 7.35 µM; 2,400 tested, 28% active; shares compounds with PfM18AAP inh-1; recombinant PfM18AAP, H-Glu-NHMec fluorogenic cleavage;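 active = mean inhibition over replicate wells above the hit cutoff set for the earlier primary screen, cut at about 29% in these data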
CTSL1 confirm – Cathepsin L (human) inhibition, confirmation. AID 2178. shares compounds with PfM18AAP inh-1. purified cathepsin L1, Z-Leu-Arg-MCA fluorescence. 2,400 tested, under 10 active. inhibition, % at 5.96 µM;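 active = average inhibition across replicates above the hit cutoff set in the earlier primary screen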
PfG6PD confirm – PfG6PD inhibition, single-dose confirmed | shares compounds with PfG6PD inh | recombinant PfGluPho, NADPH-diaphorase-resazurin fluorescence | inhibition, % at 20 µM | 2,400 tested, 34% active | AID 504753;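 active = inhibition of at least 50% at 20 µM in any single replicate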
Diaphorase 10uM – counter-screen for P. falciparum G6PD inhibitors: diaphorase inhibitors, oxidizers | AID 504862 | 820 tested, 39% active | diaphorase-coupled resazurin reduction, fluorescence, NADPH 10 uM | shares compounds with PfG6PD inh | inhibition, % at 20 µM;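 active = average inhibition reaching 50% or more with the compound at 20 µM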;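 note: resorufin red fluorescence formed as diaphorase reduces resazurin using NADPH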
Diaphorase 30uM – diaphorase inhibition or oxidation at 30 uM NADPH; shares compounds with PfG6PD inh; Diaphorase/resazurin coupled assay, resorufin fluorescence; inhibition, % at 20 µM; 820 tested, 29% active;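 active = inhibition averaging 50% or more, tested at 20 µM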
PRMT1 inh conf – PRMT1 (human) inhibition, FP confirmation | 3,300 tested, 42% active | recombinant His-PRMT1, activity-based probe fluorescence polarization | shares compounds with PRMT1 inh | AID 687036 | inhibition, % at 2.79 µM;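 active = mean inhibition across replicates above the hit cutoff derived for the earlier primary screen, cut at about 22% in these data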
UHRF1 ctr MBD2 – UHRF1 methyl-oligo binding inhibition as MBD2 counter-screen; UHRF1 binding to methylated oligonucleotide, TR-FRET; shares compounds with MBD2 inh; 1,000 tested, 25% active; inhibition, % at 4.4 µM; AID 720530;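 note: UHRF1 SRA domain binding a labeled hemimethylated CpG hairpin DNA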
MBD2 confirm – MBD2-DBD methyl-DNA binding inhibition, TR-FRET confirmation | 1,000 tested, 26% active | shares compounds with MBD2 inh | TR-FRET MBD2-DBD binding to methylated oligonucleotide | inhibition, % at 4.4 µM; in the data active = inhibition above about 14%
Of the large screens only hits and unclear results are named; the others gave an inactive call (follow-up assays come after a bar, where shown). Hits are enriched below; roughly 3.3% of the tested compounds scored in any of these assays. Cut-off read from the data, not from the text of the source, unless noted: active = inhibition above about 21%; inactive = the rest.

CC(=O)CC[C@@H]1CC[C@]2(CCCN(C(=O)C3CCCCC3)C2)O1	none (no result: PfG6PD inh, PfM18AAP inh-1)
Cc1c(Br)c(O)c(Br)c2sc(=O)oc12	PRMT1 inh 80, MBD2 inh 16, UHRF1 MBD2 ctr 33, PfM18AAP inh-1 36 | PfM18AAP inh-2 inactive | CTSL1 confirm inactive | UHRF1 ctr MBD2 inactive | MBD2 confirm inactive
O=c1oc2c(-c3ccc([N+](=O)[O-])cc3)cc(O)cc2s1	PRMT1 inh 78, MBD2 inh 21, UHRF1 MBD2 ctr 30, PfM18AAP inh-1 33 | PfM18AAP inh-2 inactive | CTSL1 confirm inactive | UHRF1 ctr MBD2 inactive | MBD2 confirm inactive
CC(=O)N(c1ccc2oc(=O)sc2c1)S(=O)(=O)c1ccc(C(=O)O)cc1	PRMT1 inh 91, PfM18AAP inh-1 46 | PfM18AAP inh-2 inactive | CTSL1 confirm inactive | PRMT1 inh conf 80
Oc1ccc(/C=N/NC(=S)Nc2cccnc2)c(O)c1O	PfG6PD inh 80, PRMT1 inh 67, MBD2 inh 30, UHRF1 MBD2 ctr 64, PfM18AAP inh-1 62 | PfM18AAP inh-2 34 | CTSL1 confirm inactive | PfG6PD confirm 67 | Diaphorase 10uM 55 | Diaphorase 30uM 80 | PRMT1 inh conf 88 | UHRF1 ctr MBD2 inactive | MBD2 confirm inactive
COc1cc(/C=C(/C#N)C(=O)Nc2cc(C(F)(F)F)ccc2Cl)ccc1OCC(=O)Nc1cccc(C(F)(F)F)c1	none (no result: PfM18AAP inh-1)
O=C(CSc1nnc(-c2ccncc2)n1-c1ccc(Cl)cc1)c1ccc(Cl)c(Cl)c1	none (no result: PfG6PD inh, PfM18AAP inh-1)
COC(=O)[C@]12C[C@H](CC(=O)N3CCN(C(=O)c4ccco4)CC3)C(=O)N(CCc3ccc(OC)c(OC)c3)C1=C[C@H](C1CCCC1)O[C@@H]2C	none (no result: PfG6PD inh, PfM18AAP inh-1)
CCCCNC(=S)NNC(=O)c1sccc1C	none (no result: PRMT1 inh, MBD2 inh, UHRF1 MBD2 ctr)
CC(=O)N(c1ccc2oc(=O)sc2c1)S(=O)(=O)c1cccs1	PRMT1 inh 94, PfM18AAP inh-1 40 | PfM18AAP inh-2 inactive | CTSL1 confirm inactive | PRMT1 inh conf 57
COc1cccc(/C=N/Nc2ccc([N+](=O)[O-])cc2)c1O	none
O=C(O)c1ccc2nc(-c3ccco3)c(-c3ccco3)nc2c1	PRMT1 inh 55, MBD2 inh 69, UHRF1 MBD2 ctr 93, PfM18AAP inh-1 35 | PfM18AAP inh-2 inactive | CTSL1 confirm inactive | PRMT1 inh conf 67 | UHRF1 ctr MBD2 73 | MBD2 confirm 23
CC(C)C(=O)N(c1ccc2oc(=O)sc2c1)S(=O)(=O)c1cccs1	PRMT1 inh 53, PfM18AAP inh-1 37 | PfM18AAP inh-2 inactive | CTSL1 confirm inactive | PRMT1 inh conf inactive
O=C(CSc1cn[nH]n1)Nc1cccc(C(=O)O)c1	PRMT1 inh 72, MBD2 inh 15, PfM18AAP inh-1 54 | PfM18AAP inh-2 inactive | CTSL1 confirm inactive | PRMT1 inh conf 90 | UHRF1 ctr MBD2 inactive | MBD2 confirm inactive
C[C@H](NC(=O)c1cc2c(cn1)[nH]c1ccccc12)C(=O)O	PfG6PD inh 98, MBD2 inh 42, PfM18AAP inh-1 51 | PfM18AAP inh-2 inactive | CTSL1 confirm inactive | PfG6PD confirm 62 | Diaphorase 10uM inactive | Diaphorase 30uM inactive | UHRF1 ctr MBD2 inactive | MBD2 confirm inactive
COc1cccc(-c2nn(-c3ccccc3)cc2CO)c1	none
CCNS(=O)(=O)c1ccc(NC(=O)Nc2cc(C)ccc2OC)cc1	none
